In the library only some 5.4% were active in any assay of this set; here they are far more common.
aDG glyco act: increases alpha dystroglycan glycosylation | 360,000 tested, 0.22% active | AID 624168 | Pro5-aDG cells, alpha-DG glycosylation AlphaScreen (IIH6); 0% Pro5, 100% B10-LARGE cell signal | activation, % at 10 µM;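 active = activation of at least 8% versus controls, or a plate z-score of at least 8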;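 also: Pro5 are CHO cells carrying HIG-tagged alpha-DG that lacks glycosylation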
ALR inh: inhibitors of human sulfhydryl oxidase ALR | inhibition, % (no concentration beside the values) | 290,000 tested, 3.8% active | P55789 | AID 485317 | purified ALR, DTT oxidation, H2O2 HRP-luminol luminescence;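 active = mean replicate inhibition above about 79%, with every replicate also reaching it, limit read from the data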
Target sequence (P55789 whole entry, looked up): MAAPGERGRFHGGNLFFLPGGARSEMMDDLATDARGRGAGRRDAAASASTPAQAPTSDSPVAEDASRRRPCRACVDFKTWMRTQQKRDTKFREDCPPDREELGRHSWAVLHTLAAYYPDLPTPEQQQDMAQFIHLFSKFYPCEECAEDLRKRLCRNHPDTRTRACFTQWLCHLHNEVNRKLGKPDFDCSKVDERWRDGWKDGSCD
rCAG RNA binder: molecules binding r(CAG) RNA repeats; 370,000 tested, 1.3% active; AID 651821; r(CAG) RNA repeat, TO-PRO-1 dye displacement fluorescence; inhibition, % at 3 µM;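 active = inhibition above the plate cutoff, the mean of all test compounds on that plate plus 3 SD, cut at about 35% in these data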;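 also: 0% = DMSO alone and 100% = 100 µM mitoxantrone as full dye displacement; higher means more dye released from RNA so lower well fluorescence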
APOBEC3G inh: inhibitors of human APOBEC3G DNA deaminase. recombinant A3G, ssDNA deamination FAM/TAMRA fluorescence. AID 493012. 330,000 tested, 0.28% active. inhibition, % at 20 µM;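 active = inhibition of at least 40% at 20 µM, with no more than 30% in the related APOBEC3A deaminase screen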;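 also: plate controls were DMSO wells with A3G for no effect and wells lacking A3G enzyme for full effect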
PHOSPHO1 block: PHOSPHO1 (human) inhibition; AID 1565; inhibition, % at 13.3 µM; 290,000 tested, 1.1% active; Q8TCT1; recombinant PHOSPHO1, absorbance phosphatase assay; in the data active = inhibition above about 60%
Target sequence (Q8TCT1 whole entry, looked up): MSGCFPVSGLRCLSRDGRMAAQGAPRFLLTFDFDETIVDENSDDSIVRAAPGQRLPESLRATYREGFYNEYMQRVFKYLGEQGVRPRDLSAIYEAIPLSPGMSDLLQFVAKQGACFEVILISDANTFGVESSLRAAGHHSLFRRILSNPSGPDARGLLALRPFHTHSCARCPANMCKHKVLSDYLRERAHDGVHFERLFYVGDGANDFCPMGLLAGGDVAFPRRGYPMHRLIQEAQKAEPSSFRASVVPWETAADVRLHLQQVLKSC
APOBEC3A inh: blocks human APOBEC3A ssDNA deamination | AID 493011 | P31941 | inhibition, % at 20 µM | 330,000 tested, 0.41% active | recombinant A3A, FAM/TAMRA ssDNA deamination fluorescence;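 active = at least 40% inhibition at 20 µM here, with at most 30% in a related deaminase screen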;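 also: plate controls were A3A with DMSO for no effect and wells lacking A3A enzyme for full effect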
* marks the source's active call; other numbers are inactive results; ? = inconclusive; · = not tested or not shown.

SMILES	aDG glyco act	ALR inh	rCAG RNA binder	APOBEC3G inh	PHOSPHO1 block	APOBEC3A inh
Cc1nc2cc3ccccc3cc2s1	0	·	-1	·	·	·
CCOC(=O)[C@@]12CCCC3=C1N(CCC3)C(=O)[C@H]2CC(=O)N1CCOCC1	·	·	2	·	·	·
COc1ccc(CCC(C)Nc2cccc(C)c2)cc1 (centres undefined)	0	99*	-2	-3	34	0
Cc1ccc(-c2nnc(SCC(=O)Nc3ccc(-c4nc5ccc(C)cc5s4)cc3)n2Cc2ccco2)cc1	·	·	23	·	·	·
Cc1ccccc1-c1ccc2c(c1)[C@@H]1C[C@H](N(C)CC3CCCCC3)[C@H]([C@H](C)O)CN1CC2	·	·	4	·	·	·
O=C(Nc1ccc(O)cc1)/C(=C/c1ccco1)NC(=O)c1ccccc1	0	99*	5	9	40	5
CCOC(=O)c1c(-c2cccc(C)c2)csc1NC(=O)C1CC=CCC1C(=O)O (centres undefined)	0	98*	5	-5	-12	-2
CCOC(=O)[C@]12CCCCC/C=C\1N(Cc1ccc(OC)cc1)C(=O)[C@H]2CC(=O)NCCc1ccccc1OC	·	·	4	·	·	·
COc1ccc(C(=O)Nc2ccccc2C(=O)O)cc1NC(=O)C(c1ccccc1)c1ccccc1	0	-7	82*	-7	12	2
C[C@H]1CN([C@@H](C)CO)C(=O)CCCn2nncc2CO[C@@H]1CN(C)Cc1ccc2cccnc2c1	·	·	0	·	·	·
CC(=O)Nc1c(O)nc(SCC(=O)Nc2cccc(C)c2)[nH]c1=O	1	98*	-2	-2	-3	-2
COc1ccc(CCC(C)Nc2ccc(F)cc2)cc1 (centres undefined)	0	98*	-5	-8	-5	0
O=C(NCCCCO)c1c(-c2ccccc2)oc2c1C(OCCCCCO)CCC2 (centres undefined)	0	·	0	·	·	·
c1ccc(-c2ccncn2)cc1	0	·	1	·	·	·
Clc1ccc2[nH]c3c(c2c1)CCc1cn[nH]c1-3	0	99*	24	4	56	-13
Nn1c(SCC(=O)NC2CCCCC2)nnc1-c1cc(-c2ccc(F)cc2)n[nH]1	·	·	2	·	·	·
O=C(Nc1cccc(S(=O)(=O)N2CCOCC2)c1)c1cccc(S(=O)(=O)N2CCCCC2)c1	0	·	10	-13	·	-2
O=C(C[C@H]1C(=O)N(Cc2ccccc2)C[C@@H]1c1ccc(Br)cc1)Nc1ccc(Br)cc1	0	·	12	·	·	·
COc1ccc(OCC(=O)Sc2ccc(C)cc2)cc1	0	98*	-4	-5	-4	0
COC(=O)[C@]12C[C@H](CC(=O)N3CCN(C(=O)c4ccco4)CC3)C(=O)N(Cc3ccccc3)C1=C[C@H](COCc1ccccc1)O[C@@H]2C	·	·	5	·	·	·
COc1ccc(S(=O)(=O)Nc2ccc(N3CCOCC3)cc2)cc1[N+](=O)[O-]	0	65	-2	-7	-1	-3
O=S1(=O)C[C@H](N2CCC[C@@H]2CO)[C@@H](COCc2ccccc2)N1	0	·	6	·	·	·
Cc1cc2c(nc1C)CCCN2S(=O)(=O)c1cccs1	·	·	2	·	·	·
O=C(CCCn1c(=S)[nH]c2ccc(Br)cc2c1=O)N1CCN(c2ccccn2)CC1	0	92*	1	-5	-96	0
COCCSc1ccccc1C(=O)Nc1ccc([N+](=O)[O-])cc1OC	0	-25	-6	31	64*	2
SMILES	aDG glyco act	ALR inh	rCAG RNA binder	APOBEC3G inh	PHOSPHO1 block	APOBEC3A inh
Cc1ccc(O)c(CNc2cnc3ccccc3c2)c1	0	98*	-1	-7	30	-9
O=C(CSc1ccncc1)Nc1ccc(S(=O)(=O)Nc2nccs2)cc1	0	99*	14	0	48	9
CCCCNC(=O)c1onc(CSc2ccc(OC)cc2)c1C(=O)O	0	?	10	-8	98*	1
CSc1nnc(N2C(=O)C(O)=C(C(=O)c3ccco3)C2c2ccc(F)cc2)s1 (centres undefined)	0	10	9	·	7	·
Cc1c(NC(=O)COC(=O)c2cc3c4ccccc4n(C)c3s2)c(=O)n(-c2ccccc2)n1C	0	-2	4	-1	62*	-1
COc1ccc(-c2nc(CSCC(=O)NC3CCN(Cc4ccccc4)CC3)c(C)o2)cc1OC	0	99*	-8	-6	13	-5
CCC(C)C(=O)Nc1ccc(S(=O)(=O)Nc2nccs2)cc1 (centres undefined)	0	-2	2	19	·	2
Cc1c(Cl)c(-c2n[nH]c(=S)n2Cc2ccco2)nn1C	0	21	0	32	80*	1
Cc1ccc(S(=O)(=O)N2C(c3cccc(Cl)c3)CC=C(C(=O)O)C2c2cccc(Cl)c2)cc1 (centres undefined)	0	·	4	·	·	·
CC1CC/C(=N/Nc2ccccc2)C(=O)N1 (centres undefined)	0	99*	-2	-6	-2	3
O=C(NCc1ccco1)C1CCCN(S(=O)(=O)c2ccc(F)cc2)C1 (centres undefined)	·	·	4	·	·	·
Cc1cccc(C)c1NC(=O)[C@@H]1CC(=O)O[C@@H]1c1ccccc1	·	·	0	·	·	·
COc1ccccc1CCC(=O)OCC(=O)N1c2ccccc2NC(=O)C1(C)C	0	4	4	-4	·	2
COc1ccc(Oc2cccc3c2S(=O)(=O)N(C2CC2)C[C@@H](COCc2ccccc2)O3)cc1	·	·	8	·	·	·
O=C(O)c1cccc(Cn2c(Cl)c(/C=N/NC(=O)c3cc4ccccc4cc3O)sc2=O)c1	0	40	77*	-1	15	4
COc1ccc(-c2ccccc2)cc1NCc1ccccc1C	0	·	8	0	-16	-1
C/C(=N\NC(=O)c1cc(C)oc1C)c1ccc(N2CCOCC2)cc1	0	83*	-2	-6	58	-3
COc1ccc(NC(=O)COc2ccc(Br)cc2)c(OC)c1	0	·	-4	-3	60*	0
CN(Cc1ccccc1)C(=O)OCc1cn(Cc2cccc(C(F)(F)F)c2)nn1	·	·	-1	·	·	·
CCN(C(=O)CN1CCN(c2ccccc2O)CC1)c1c(N)n(Cc2ccccc2)c(=O)[nH]c1=O	0	98*	2	-2	-4	-1
COc1ccccc1Nc1nc(-c2sc(NC(=O)c3ccccc3)nc2C)cs1	1	7	19	-3	50	0
CC[C@@H](CCCCCC#N)CCC(=O)N(c1ccccc1)c1ccccc1	·	·	2	·	·	·
COC(=O)C1=C(C)Nc2ccc(C)cc2S1	0	98*	6	-11	38	-2
O=C(Cc1ccccc1)NCc1ccc2c(c1)OCO2	1	-12	1	4	12	2
CCOc1cc(/C=C2\SC(=S)N(Nc3ccccc3)C2=O)ccc1O	0	81*	30	-4	38	-5
CC(C)c1ccc(NC(=O)C2CCCCC2C(=O)O)cc1 (centres undefined)	0	-5	-2	-5	-7	-4

Bioassay records deposited in PubChem by several laboratories.
